# Data: ChEMBL document CHEMBL2218924, “A broad activity screen in support of a chemogenomic map for kinase signalling research and drug discovery” (Biochem J, 2013)
# What was measured:
# [1] = target: RAC-alpha serine/threonine-protein kinase (Homo sapiens) (UniProt P31749); settings: at 1 µM
# [2] = target: RAC-alpha serine/threonine-protein kinase (Homo sapiens) (UniProt P31749); settings: at 10 µM
# [3] = target: Platelet-derived growth factor receptor alpha (Homo sapiens) (UniProt P16234); settings: at 10 µM
# [4] = target: Platelet-derived growth factor receptor beta (Homo sapiens) (UniProt P09619); settings: at 1 µM
# Chain of Platelet-derived growth factor receptor beta (Homo sapiens) (P09619 whole entry): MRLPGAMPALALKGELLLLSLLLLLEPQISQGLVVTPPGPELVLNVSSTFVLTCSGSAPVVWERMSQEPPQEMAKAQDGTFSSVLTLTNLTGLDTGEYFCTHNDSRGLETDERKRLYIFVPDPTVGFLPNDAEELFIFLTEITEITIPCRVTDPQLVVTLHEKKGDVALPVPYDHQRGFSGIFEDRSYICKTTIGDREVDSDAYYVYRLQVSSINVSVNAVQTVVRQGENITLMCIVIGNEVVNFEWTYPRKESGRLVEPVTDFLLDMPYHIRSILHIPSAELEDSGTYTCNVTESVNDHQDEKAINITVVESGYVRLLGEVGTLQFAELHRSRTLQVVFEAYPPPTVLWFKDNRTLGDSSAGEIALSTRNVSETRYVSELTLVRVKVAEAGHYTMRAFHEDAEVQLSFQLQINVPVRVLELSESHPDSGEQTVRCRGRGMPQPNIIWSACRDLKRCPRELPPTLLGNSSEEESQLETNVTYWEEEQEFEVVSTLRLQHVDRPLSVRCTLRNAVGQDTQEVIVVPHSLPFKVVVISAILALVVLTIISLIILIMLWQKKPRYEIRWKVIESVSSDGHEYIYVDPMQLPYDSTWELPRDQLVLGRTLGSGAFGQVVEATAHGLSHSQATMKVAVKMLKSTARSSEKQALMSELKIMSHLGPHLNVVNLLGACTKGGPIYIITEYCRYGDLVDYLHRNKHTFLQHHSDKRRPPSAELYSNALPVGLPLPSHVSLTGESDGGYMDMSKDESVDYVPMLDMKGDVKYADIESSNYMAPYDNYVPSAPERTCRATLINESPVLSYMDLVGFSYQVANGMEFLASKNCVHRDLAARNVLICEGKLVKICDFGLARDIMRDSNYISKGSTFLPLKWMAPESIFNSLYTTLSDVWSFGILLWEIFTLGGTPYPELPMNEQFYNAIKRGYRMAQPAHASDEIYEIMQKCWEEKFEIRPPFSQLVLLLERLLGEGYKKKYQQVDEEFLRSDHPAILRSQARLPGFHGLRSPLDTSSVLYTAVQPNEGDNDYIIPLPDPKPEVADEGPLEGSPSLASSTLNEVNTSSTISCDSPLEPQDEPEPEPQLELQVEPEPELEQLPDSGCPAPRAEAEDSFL
# [5] = target: Platelet-derived growth factor receptor beta (Homo sapiens) (UniProt P09619); settings: at 10 µM
# [6] = target: RAC-gamma serine/threonine-protein kinase (Homo sapiens) (UniProt Q9Y243); settings: at 1 µM
# Chain of RAC-gamma serine/threonine-protein kinase (Homo sapiens) (Q9Y243 whole entry): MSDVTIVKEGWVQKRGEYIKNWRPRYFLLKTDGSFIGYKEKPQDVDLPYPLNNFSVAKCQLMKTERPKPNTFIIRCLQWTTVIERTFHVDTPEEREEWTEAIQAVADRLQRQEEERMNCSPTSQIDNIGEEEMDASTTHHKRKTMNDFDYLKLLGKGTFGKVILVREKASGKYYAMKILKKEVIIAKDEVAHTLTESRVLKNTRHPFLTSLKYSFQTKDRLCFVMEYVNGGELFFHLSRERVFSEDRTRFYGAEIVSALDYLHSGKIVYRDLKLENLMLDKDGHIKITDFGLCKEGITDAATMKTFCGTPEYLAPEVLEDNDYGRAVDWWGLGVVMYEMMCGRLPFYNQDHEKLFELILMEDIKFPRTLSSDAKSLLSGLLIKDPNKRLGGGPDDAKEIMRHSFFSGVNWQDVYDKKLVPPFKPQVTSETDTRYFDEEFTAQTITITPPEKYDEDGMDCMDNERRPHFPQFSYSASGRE
# [7] = target: RAC-gamma serine/threonine-protein kinase (Homo sapiens) (UniProt Q9Y243); settings: at 10 µM
# [8] = target: Protein kinase C gamma type (Homo sapiens) (UniProt P05129); settings: at 1 µM
# [9] = target: Protein kinase C gamma type (Homo sapiens) (UniProt P05129); settings: at 10 µM
# [10] = target: T1, 3-phosphoinositide-dependent protein kinase 1 (Homo sapiens) (UniProt O15530); settings: at 1 µM
# T1 sequence (whole entry): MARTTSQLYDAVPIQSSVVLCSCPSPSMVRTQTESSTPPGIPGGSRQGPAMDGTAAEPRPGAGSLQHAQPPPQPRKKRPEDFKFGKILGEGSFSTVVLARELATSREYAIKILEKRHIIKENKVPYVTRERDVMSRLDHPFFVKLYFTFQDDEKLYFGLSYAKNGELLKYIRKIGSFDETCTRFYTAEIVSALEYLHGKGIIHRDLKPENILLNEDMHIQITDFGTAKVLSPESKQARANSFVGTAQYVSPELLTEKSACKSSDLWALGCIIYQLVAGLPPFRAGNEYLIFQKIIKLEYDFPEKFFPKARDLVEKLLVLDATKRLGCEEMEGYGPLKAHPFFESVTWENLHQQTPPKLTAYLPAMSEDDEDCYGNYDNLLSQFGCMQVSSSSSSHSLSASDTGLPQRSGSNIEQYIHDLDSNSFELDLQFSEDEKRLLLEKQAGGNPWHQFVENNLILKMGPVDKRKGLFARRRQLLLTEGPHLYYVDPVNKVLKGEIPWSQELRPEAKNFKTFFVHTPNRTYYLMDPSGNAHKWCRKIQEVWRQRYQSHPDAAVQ
# [11] = target: T1, 3-phosphoinositide-dependent protein kinase 1 (Homo sapiens); settings: at 10 µM
# [12] = target: Protein kinase C alpha type (Homo sapiens) (UniProt P17252); settings: at 10 µM
# [13] = target: Protein kinase C beta type (Homo sapiens) (UniProt P05771); settings: at 1 µM
# Chain of Protein kinase C beta type (Homo sapiens) (P05771 2-671 limits assumed): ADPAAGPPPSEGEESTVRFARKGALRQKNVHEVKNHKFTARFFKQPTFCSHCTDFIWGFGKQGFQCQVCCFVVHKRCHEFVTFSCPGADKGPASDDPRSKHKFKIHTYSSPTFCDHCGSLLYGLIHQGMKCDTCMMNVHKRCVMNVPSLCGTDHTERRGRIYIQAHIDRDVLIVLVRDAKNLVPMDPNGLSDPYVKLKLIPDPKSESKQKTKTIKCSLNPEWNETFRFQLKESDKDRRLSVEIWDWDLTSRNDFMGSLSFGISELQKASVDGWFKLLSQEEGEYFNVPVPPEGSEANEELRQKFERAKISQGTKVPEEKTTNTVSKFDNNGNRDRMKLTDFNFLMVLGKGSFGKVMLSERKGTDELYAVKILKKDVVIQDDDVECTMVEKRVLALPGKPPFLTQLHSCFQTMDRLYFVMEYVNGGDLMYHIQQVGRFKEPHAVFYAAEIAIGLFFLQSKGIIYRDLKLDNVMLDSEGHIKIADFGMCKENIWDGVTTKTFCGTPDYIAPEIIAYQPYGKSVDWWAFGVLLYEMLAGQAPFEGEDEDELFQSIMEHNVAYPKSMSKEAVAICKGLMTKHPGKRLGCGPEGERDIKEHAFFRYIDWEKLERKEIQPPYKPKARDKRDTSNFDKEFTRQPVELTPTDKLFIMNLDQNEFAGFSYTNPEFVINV
# [14] = target: Protein kinase C beta type (Homo sapiens) (UniProt P05771); settings: at 10 µM
# [15] = target: Protein kinase C delta type (Homo sapiens) (UniProt Q05655); settings: at 1 µM
# Chain of Protein kinase C delta type (Homo sapiens) (Q05655 whole entry, looked up): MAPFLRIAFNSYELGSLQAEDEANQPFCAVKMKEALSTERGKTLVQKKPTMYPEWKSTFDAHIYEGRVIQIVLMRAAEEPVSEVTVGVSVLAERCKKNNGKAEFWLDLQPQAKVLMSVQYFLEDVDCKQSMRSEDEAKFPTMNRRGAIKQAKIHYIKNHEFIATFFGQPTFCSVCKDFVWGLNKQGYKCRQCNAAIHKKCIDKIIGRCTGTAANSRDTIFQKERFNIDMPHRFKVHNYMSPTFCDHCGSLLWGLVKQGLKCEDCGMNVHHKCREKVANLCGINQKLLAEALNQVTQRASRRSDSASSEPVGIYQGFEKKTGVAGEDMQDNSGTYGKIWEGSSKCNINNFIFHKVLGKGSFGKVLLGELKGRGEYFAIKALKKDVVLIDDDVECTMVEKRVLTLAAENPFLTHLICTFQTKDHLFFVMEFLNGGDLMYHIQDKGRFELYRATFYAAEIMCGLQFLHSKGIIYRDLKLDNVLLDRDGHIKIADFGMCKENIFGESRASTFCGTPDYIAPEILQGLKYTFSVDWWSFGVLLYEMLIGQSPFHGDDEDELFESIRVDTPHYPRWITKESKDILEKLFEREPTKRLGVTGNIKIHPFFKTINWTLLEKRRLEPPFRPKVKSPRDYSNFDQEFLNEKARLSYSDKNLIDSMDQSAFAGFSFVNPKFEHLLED
# [16] = target: cAMP-dependent protein kinase catalytic subunit alpha (Homo sapiens) (UniProt P17612); settings: at 1 µM
# [17] = target: cAMP-dependent protein kinase catalytic subunit alpha (Homo sapiens) (UniProt P17612); settings: at 10 µM
# [18] = target: Protein kinase C alpha type (Homo sapiens) (UniProt P17252); settings: at 1 µM
# [19] = target: Protein kinase C beta type (Homo sapiens) (UniProt P05771); settings: at 1 µM; remark: listed apart in the source
# [20] = target: Protein kinase C beta type (Homo sapiens) (UniProt P05771); settings: at 10 µM; remark: listed apart in the source
# Chain of RAC-alpha serine/threonine-protein kinase (Homo sapiens) (P31749 whole entry): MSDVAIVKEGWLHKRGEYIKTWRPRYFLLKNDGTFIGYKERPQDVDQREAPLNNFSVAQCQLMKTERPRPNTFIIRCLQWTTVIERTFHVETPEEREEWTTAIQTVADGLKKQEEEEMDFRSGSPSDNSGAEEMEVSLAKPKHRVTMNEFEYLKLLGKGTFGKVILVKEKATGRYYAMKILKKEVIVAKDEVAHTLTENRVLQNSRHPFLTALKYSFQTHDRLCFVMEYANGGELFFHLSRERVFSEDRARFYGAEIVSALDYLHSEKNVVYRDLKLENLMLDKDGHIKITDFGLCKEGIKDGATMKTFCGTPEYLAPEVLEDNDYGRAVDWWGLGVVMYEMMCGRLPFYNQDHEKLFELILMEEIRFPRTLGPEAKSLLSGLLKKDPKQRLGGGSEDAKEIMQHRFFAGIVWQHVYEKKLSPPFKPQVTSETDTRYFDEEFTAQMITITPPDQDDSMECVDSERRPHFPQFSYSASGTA
smiles,measurement,setting,value
COc1ccc2c(c1)c(C1=C(c3c[nH]c4ccccc34)C(=O)NC1=O)cn2CCCN(C)C,residual activity,[1],110%
same,residual activity,[2],120%
CN(C)c1ccc(/C=C2\C(=O)Nc3ccccc32)cc1,residual activity,[1],112%
same,residual activity,[2],121%
Ic1cccc(CSc2nnc(-c3ccncc3)o2)c1,residual activity,[1],116%
N/C(=N\[N+](=O)[O-])N/N=C\c1ccc(-c2cccc([N+](=O)[O-])c2)o1,residual activity,[3],54%
same,residual activity,[4],100%
same,residual activity,[5],60%
same,residual activity,[6],77%
same,residual activity,[7],77%
same,residual activity,[8],91%
same,residual activity,[9],94%
CCc1nc(-c2ccc(OC)cc2)[nH]c1-c1ccncc1,residual activity,[3],109%
same,residual activity,[4],110%
same,residual activity,[5],108%
same,residual activity,[10],110%
same,residual activity,[11],101%
same,residual activity,[1],113%
same,residual activity,[2],108%
same,residual activity,[12],105%
same,residual activity,[13],127%
same,residual activity,[14],105%
same,residual activity,[8],108%
same,residual activity,[9],108%
same,residual activity,[15],107%
COc1cc2ncnc(Nc3ccc(Oc4ccccc4)cc3)c2cc1OC,residual activity,[1],108%
same,residual activity,[2],107%
O=C1Nc2ccc3ncsc3c2/C1=C/c1c[nH]cn1,residual activity,[3],20%
same,residual activity,[5],29%
same,residual activity,[10],31%
same,residual activity,[11],6%
same,residual activity,[16],25%
same,residual activity,[17],5%
same,residual activity,[1],99%
same,residual activity,[2],106%
same,residual activity,[7],30%
same,residual activity,[18],67%
same,residual activity,[12],18%
same,residual activity,[13],55%
same,residual activity,[14],12%
same,residual activity,[19],67%
same,residual activity,[20],43%
same,residual activity,[8],69%
same,residual activity,[9],21%
same,residual activity,[15],15%
O=c1cc(N2CCOCC2)oc2c1ccc1ccccc12,residual activity,[1],103%
same,residual activity,[2],106%
CCn1cnc2c(Nc3cccc(Cl)c3)nc(N[C@@H]3CCCC[C@@H]3N)nc21,residual activity,[3],86%
same,residual activity,[5],76%
same,residual activity,[11],84%
same,residual activity,[6],94%
same,residual activity,[7],61%
same,residual activity,[18],89%
same,residual activity,[12],58%
same,residual activity,[13],98%
same,residual activity,[14],85%
same,residual activity,[19],99%
same,residual activity,[20],92%
same,residual activity,[8],81%
same,residual activity,[9],45%
same,residual activity,[15],86%
CCCC(=O)Oc1ccc2[nH]c(C(=O)c3cc4ccccc4[nH]3)cc2c1,residual activity,[1],97%
